Assay [1] in a line: qHTS Assay for Agonists of the Thyroid Stimulating Hormone Receptor. The following applies: HEK293-CNG-TSHR cells, membrane potential dye, cAMP; measured here: parental cells max response. From the text:
(§1) NIH Chemical Genomics Center [NCGC]
(§2) NIH Molecular Libraries Screening Centers Network [MLSCN]
(§3) PI Name: Dr. Marvin Gershengorn, NIH
(§4) Thyroid Stimulating Hormone Receptor
(§5) TSH is an alpha/beta heterodimeric glycoprotein hormone secreted from the anterior pituitary gland which belongs to the glycoprotein hormone family. The actions of TSH are mediated by a seven-transmembrane receptor, which upon TSH binding couples preferentially to the G-alpha (s) protein (Gs), resulting in activation of adenylate cyclase and increase in cyclic adenosine 3', 5' monophosphate (cAMP). The TSH receptor (THSR) is mainly expressed in thyroid follicular cells and regulates their growth and function. Recombinant TSH is used to activate TSHR in patients with thyroid cancer receiving thyroid hormone suppression therapy and to screen for residual tumor after surgery, but it is expensive and must be administered intramuscularly. An orally active small molecule TSHR agonist would serve as an invaluable research tool for studying TSHR pharmacology and physiology, and would have multiple advantages in therapeutic settings. However, no selective small molecule agonist of the TSH receptor exists, and no small molecule screen for TSHR agonists has ever been reported.
(§6) This cell based assay utilized a cyclic nucleotide gated ion channel (CNG) as a biosensor for cAMP induction by potential TSHR agonists.
(§7) HEK 293 cells stably expressing the TSHR as well as a modified CNG were purchased from BD biosciences. Stimulation of cAMP production causes the CNG to open and subsequent membrane depolarization to occur. A fluorescent membrane potential dye (BD biosciences) was utilized to detect cAMP stimulation in TSHR cells.
(§8) The cells were maintained in DMEM medium (Invitrogen) containing 10 % FBS (Hyclone), 100 units/ml Penicillin, 100 ug/ml Streptomycin (Invitrogen), and 250 ug/ml Geneticin (Invitrogen) and 1 ug/ml Puromycin (Invitrogen) at 37C in 5% CO2. HEK 293 cells expressing CNG but without TSHR (parental cells) were used in concert to control for compounds signaling through endogenous receptors and targets of HEK 293 cells.
(§9) NCGC Assay Protocol Summary:
(§10) High Throughput Screening. Freshly passaged cells (TSHR or parental) were dispensed into 1536-well assay plates at 4 ul/well in DMEM containing phenol red (Invitrogen), 10% FCS (Hyclone), and 100 units/ml Penicillin, 100 ug/ml Streptomycin (Invitrogen) and incubated at 37 C with 5% CO2 for 20 to 36 hrs before the robotic screening. The screen was initiated by addition of 4 ul/well membrane potential dye containing 100 uM RO 20-1724 (Sigma Aldrich), followed by 60 min incubation at room temperature to allow for dye equilibration across the cell membrane. 23 nl/well compound or control was then added to the assay plates, which were incubated for additional 30 min before reading a Envision fluorescence plate reader (Perkin Elmer) in bottom-read mode for fluorescence intensity (emission at 590 nm).
(§11) Keywords: Thyroid-stimulating hormone TSH, TSHR, TSHR agonist, quantitative high throughput screening, qHTS, HTS, probe identification, CNG, cAMP, cyclic nucleotide gated ion channel PubChem

Assay [2] deals with Thyrotropin receptor (Homo sapiens) (UniProt P16473). The assay is described as above. The following applies: HEK293-CNG-TSHR cells (CNG channel as cAMP sensor), membrane potential dye, cAMP; series mostly up to 57.1 µM.
Thyrotropin receptor (Homo sapiens), sequence (P16473 whole entry, looked up): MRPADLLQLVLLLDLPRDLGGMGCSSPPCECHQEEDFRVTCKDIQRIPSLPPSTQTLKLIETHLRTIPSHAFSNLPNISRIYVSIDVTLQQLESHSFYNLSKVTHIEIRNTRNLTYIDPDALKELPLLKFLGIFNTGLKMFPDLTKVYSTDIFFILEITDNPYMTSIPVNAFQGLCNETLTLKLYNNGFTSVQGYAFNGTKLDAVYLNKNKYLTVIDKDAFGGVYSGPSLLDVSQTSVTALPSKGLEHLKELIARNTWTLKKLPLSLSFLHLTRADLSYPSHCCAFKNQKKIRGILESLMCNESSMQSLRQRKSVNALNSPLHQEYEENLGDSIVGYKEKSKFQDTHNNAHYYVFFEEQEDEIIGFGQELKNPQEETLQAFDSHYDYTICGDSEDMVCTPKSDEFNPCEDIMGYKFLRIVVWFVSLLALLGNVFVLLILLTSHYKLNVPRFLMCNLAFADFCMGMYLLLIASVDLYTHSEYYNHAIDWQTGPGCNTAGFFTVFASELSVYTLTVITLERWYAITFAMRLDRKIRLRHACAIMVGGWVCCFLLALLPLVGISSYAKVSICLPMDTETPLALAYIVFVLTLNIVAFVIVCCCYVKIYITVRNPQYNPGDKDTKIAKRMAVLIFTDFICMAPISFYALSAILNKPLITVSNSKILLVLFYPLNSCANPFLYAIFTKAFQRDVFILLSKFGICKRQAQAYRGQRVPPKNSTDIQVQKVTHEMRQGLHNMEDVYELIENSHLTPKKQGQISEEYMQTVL
Excerpt: as §1, §2, §3, §4, §5, §6, §7, §8, §9, §10, §11

The structures appear in SMILES notation. “And” between values parts separate entries of the source, which are not always exact repeats. Identical values can stand only once. Screen size: about 73,000 compounds; about 350 (0.48%) were called active. Not shown: some 17% with an inconclusive outcome. The call rests on the fitted dose curve; in most records, active means well fitted activation curve with a large enough effect in the main read-out, with a control signal flat (not every such curve was filed as active); inconclusive means small, poorly fitted or top-dose-only effect, or a change in a side signal; inactive means no such curve, though single readings can be large or run the other way; reference of the percent scale not stated here. The sample as a whole holds a higher share of actives than the screen did.
Potency means the concentration at half of the fitted maximal effect.

Take `CCn1cc(NC(=O)Nc2ccc(OC)c(OC)c2)c(C(N)=O)n1`: the activation in assay [1] was 0.163%. For the same molecule, the Potency result in assay [2] is “inactive”.

For the molecule `CN(C)C(=O)c1ccc(-c2cncnc2Nc2ccccc2)cc1`, in assay [1], the activation was -2.37%. In assay [2], the Potency result was “inactive”.

For the molecule `O=C1C[C@@H](O)[C@@H](O)[C@H]2[C@@H]3C(=O)N(Cc4ccc5c(c4)OCO5)C(=O)[C@@H]3CC[C@H]12`, the activation is 0.478% and -2.17% in assay [1]; 1.51% [at 11.4 µM] (inactive) and -4.05% [at 11.4 µM] (inactive) in assay [2].

For `c1ccc2c(Nc3ccncc3)nc(-c3ccc4c(c3)OCO4)nc2c1`, in assay [1], the activation is -4.18%. Further, in assay [2], the Potency entry is “inactive”.

As for `CO[C@H]1COC(=O)CCC[C@@H](C)[C@H](OC)COC(=O)[C@@H](C)NC(=O)C/C=C\[C@@H]1C`, the activation was 4.76% in assay [1] and 0.571% [at 11.4 µM] (inactive) in assay [2].

As to `O=C(CCCn1c(=O)oc2ccccc21)Nc1cccnc1`, the activation in assay [1] was -4.73%. Further, the Potency entry in assay [2] is “inactive”.

`CO[C@H]1COC(=O)[C@H](Cc2ccccc2)NC(=O)C/C=C\[C@@H](C)[C@H](OC)COC(=O)C/C=C\[C@@H]1C`: the activation was 25.1% in assay [1] and 10.2% [at 11.4 µM] (inactive) in assay [2].

Take `Cc1nnc(NC(=O)CCC(=O)N2CCC(C)CC2)s1`: in assay [1], the activation was found to be 5.36%. Also, the Potency entry in assay [2] was “inactive”.

On to `OC(COc1cccc(OCC(O)CN2CCCC2)c1)CN1CCCC1` (centres undefined), for which the activation in assay [1] is -1.83%; in assay [2] it was -1.13% [at 11.4 µM] (inactive).

In the case of `c1ccc2nc(C3=NCCN3)cnc2c1`, the activation in assay [1] amounted to -2.21%. In assay [2], the Potency entry is “inactive”.

For `Cc1ccc2nc(CC(=O)c3ccc4ccccc4c3)c(=O)[nH]c2c1`, the activation in assay [1] is 22.3%; in assay [2] it was 4.8% [at 11.4 µM] (inactive).

As for `O=C(Cl)c1ccc([N+](=O)[O-])cc1`, in assay [1], the activation was -6.7%. In addition, the Potency entry in assay [2] is “inactive”.

For the molecule `CCOC(=O)c1cnc(-n2nc(C)cc2C)nc1-n1nc(C)cc1C`, the activation in assay [1] is 1.88%. The Potency in assay [2] was 3.16 µM (active).

Take `CC(C)(C)[Si](OCC[C@@H]1C[C@@]1(C)[C@@H](NP(=O)(c1ccccc1)c1ccccc1)c1ccccc1)(c1ccccc1)c1ccccc1`: the activation in assay [1] is 13.3%. Moreover, in assay [2], the Potency result is “inactive”.

As to `Cc1c2c(nc3ccccc13)-c1cccc(=O)n1C2`, the activation in assay [1] amounted to -3.79%. Besides, the Potency entry in assay [2] is “inactive”.

As for `CCCC(Cl)CCCC(Cl)CCC(Cl)CCC(Cl)CCC(Cl)CCCC(Cl)CCC` (centres undefined), the activation in assay [1] is 3.46%. The Potency entry in assay [2] was “inactive”.

With `CC(=O)OCC1OC(C#CCCCc2ccccc2)C=CC1OC(C)=O` (centres undefined), the activation in assay [1] is -0.905%; in assay [2] it was 0.607% [at 11.4 µM] (inactive).

For the molecule `CO[C@@H]1COC(=O)[C@H](Cc2ccccc2)NC(=O)C/C=C\[C@@H](C)[C@H](OC)COC(=O)[C@@H](C)NC(=O)C/C=C\[C@H]1C`, the activation was 8.45% and -4.16% in assay [1]; -6.09% [at 11.4 µM] (inactive) and -4.32% [at 11.4 µM] (inactive) in assay [2].

For the molecule `O=C(CSc1nc2c(cnn2-c2ccc(F)cc2)c(=O)[nH]1)N1CCCCCC1`, the activation in assay [1] is 1.57%. In addition, the Potency entry in assay [2] is “inactive”.

In the case of `CC(Cc1ccccc1)C(=O)N(C)Cc1ccccc1` (centres undefined), the activation in assay [1] is 16.5%. In addition, the Potency entry in assay [2] was “inactive”.

With `CC(C)N(CCNC(=O)c1ccc(-n2c(=O)c(=O)[nH]c3ccccc32)cc1)C(C)C`, in assay [1], the activation was -3.64%. Besides, the Potency entry in assay [2] is “inactive”.

`CCC(Sc1nncn1C)C(=O)Nc1nnc(-c2ccc(Cl)cc2)s1` (centres undefined): the activation in assay [1] was determined as -6.53%. Moreover, in assay [2], the Potency entry is “inactive”.

In the case of `COc1ccc(-c2nnc(SC(=O)N3c4ccccc4Sc4ccccc43)o2)cc1`, the activation is -13.7% in assay [1] and -19.2% [at 11.4 µM] (inactive) in assay [2].

Take `CCn1c(COc2ccc(OC)cc2)nnc1SCC(=O)Nc1cc(OC)ccc1OC`: the activation in assay [1] came out at 24.1%. The Potency entry in assay [2] was “inactive”.

As for `O=C(O)c1cc(S(=O)(=O)N2CCCCCC2)c(Cl)cc1Cl`, the figures for the activation in assay [1] and in assay [2] were 9.56% and 12.9% [at 11.4 µM] (inactive), respectively.

For the molecule `CCOC(=O)CSc1nnc(-c2ccncc2)o1`, the activation in assay [1] is -3.39%. Also, the Potency result in assay [2] was “inactive”.

Take `c1ccc(Nc2n[nH]nc2-c2ccccc2)cc1`: the activation in assay [1] is -0.853%. Also, the Potency result in assay [2] is “inactive”.

As for `COc1ccc(/C=C/NC(=O)Cc2ccc(OC)c(OC)c2)cc1`, the activation in assay [1] is 28.5% and 7.24%; in assay [2], 10.9% [at 11.4 µM] (inactive) and -1.69% [at 11.4 µM] (inactive).

With `CCOC(=O)c1cnc2sccn2c1=O`, in assay [1], the activation was 5.11%. For the same molecule, the Potency entry in assay [2] is “inactive”.

As for `C[C@H]1CC[C@H](C(=O)O)N[C@@H]1c1ccc(C#Cc2ccccc2)cc1`, the activation in assay [1] was 0.689%; in assay [2], 0.128% [at 11.4 µM] (inactive).

With `Cc1cccc2c1N(CC(=O)OC(C)C)C(=O)C2=O`, the activation in assay [1] was -9.41%; in assay [2], -2.45% [at 11.4 µM] (inactive).

Consider `N#Cc1cccc(CSc2nnc(CCCO)n2-c2ccccc2)c1`, for which the activation in assay [1] was -1.39%. Also, the Potency result in assay [2] is “inactive”.

Turning to `Cc1cc2nc3c(=O)[nH]c(=O)nc-3n(C[C@H](O)[C@H](O)[C@H](O)CO)c2cc1C`, the activation in assay [1] is 35.7%. Besides, in assay [2], the Potency entry was “inactive”.

Take `CCOC(=O)c1c(NC(=O)CCC(=O)NCc2ccco2)sc2c1CCCC2`: the activation in assay [1] is 12.9%. Moreover, the Potency entry in assay [2] was “inactive”.

In the case of `COc1ccc(-c2nc(-c3ccccc3)no2)c(OC)c1`, the activation in assay [1] was 7.25%. In assay [2], the Potency entry is “inactive”.

Regarding `COC(=O)C(C)Sc1ccc2nnc(-c3cccc(F)c3)n2n1` (centres undefined), the activation in assay [1] is 2.29%. The Potency result in assay [2] was “inactive”.

In the case of `Cn1c(=O)n2n(c1=O)[C@H]1[C@H](O)[C@H]3O[C@H]3C(=O)[C@H]1CC2`, the activation was 0.42% in assay [1] and -7.07% [at 11.4 µM] (inactive) in assay [2].

As for `N[C@H](C(=O)O)c1ccc(C(=O)O)c(O)c1`, the activation in assay [1] was -2.63%. Moreover, the Potency entry in assay [2] was “inactive”.

For `O=C(CN(Cc1ccccc1)C(=O)c1ccc2c(c1)OCCO2)NCc1ccc2c(c1)OCO2`, the activation in assay [1] was determined as 12.9%. The Potency in assay [2] was 7.94 µM (active).

Regarding `O=C(COC(=O)C12CC3CC(CC(C3)C1)C2)NCc1ccco1`, the activation in assay [1] is -8.57%. Also, the Potency in assay [2] is 0.794 µM (active).

For `CC(C)CCn1c(CN(C)Cc2ccccc2)nc2c1c(=O)n(C)c(=O)n2C`, the activation in assay [1] is 3.87%. Besides, the Potency result in assay [2] is “inactive”.

In the case of `Cc1ccc(C(=O)N2CCN(C3CCCCC3)CC2)s1`, the activation in assay [1] was -11.9%. In addition, the Potency result in assay [2] is “inactive”.

On to `O=C(O)CCC(=O)N(Cc1cccs1)Cc1cccs1`, for which, in assay [1], the activation is 4.58%. In assay [2], the Potency entry is “inactive”.

For the molecule `CN(C)CCCCNC(=O)c1ccc(Cc2nc3ccccc3[nH]2)cc1`, in assay [1], the activation turned out to be 3.13%. For the same molecule, in assay [2], the Potency result is “inactive”.

For `CO[C@@H]1COC(=O)C/C=C\[C@H](C)[C@@H](NS(=O)(=O)c2ccc(C)cc2)COC(=O)C/C=C\[C@@H]1C`, the activation in assay [1] is 2.07% and 4.9%; in assay [2] it was -0.576% [at 11.4 µM] (inactive) and -0.527% [at 11.4 µM] (inactive).

In the case of `CC(C)CN1CCc2nc(-c3ccccc3)c3c(c2C1)COC(C)C3` (centres undefined), the activation in assay [1] was -2.08%; in assay [2], -2.84% [at 11.4 µM] (inactive).

Turning to `Cn1nc(-c2ccc(N3CCOCC3)c(NC(=O)c3ccccc3)c2)c2ccccc2c1=O`, the activation in assay [1] is 29.3%. Further, in assay [2], the Potency is 25.1 µM (active).

In the case of `Cc1nc2cnc(N3CCNCC3)nc2n(CCc2ccccc2)c1=O`, in assay [1], the activation stood at 9.57%. Further, the Potency result in assay [2] was “inactive”.

In the case of `COC(=O)C1(C)C=CC2(CCCCC2)N1C(C)=O` (centres undefined), in assay [1], the activation was 19.4%. Moreover, in assay [2], the Potency entry is “inactive”.

With `Cn1c(=O)c(-c2ccccc2)nc2cnc(N3CCNCC3)nc21`, the activation in assay [1] came to 4.18%. The Potency result in assay [2] was “inactive”.

Regarding `COc1ccc2c(c1)C=CC1(O2)N(CCO)c2ccccc2C1(C)C` (centres undefined), the activation in assay [1] was determined as 16.4%. Further, the Potency in assay [2] was 15.8 µM (active).

As to `CC(=O)OCC1OC(C#Cc2ccccc2Cl)C=CC1OC(C)=O` (centres undefined), the activation in assay [1] is -0.512%; in assay [2], 0.546% [at 11.4 µM] (inactive).

The record behind these values is PubChem BioAssay AID926 (National Center for Advancing Translational Sciences (NCATS), 2007).
